Measurements as given in the supplement of paper PMC10849652.
Targets with a hit are over-represented here; the source holds about 7,900 in all. About 0.6% of all pairs of compound and target were hits. A number with no mark means an inactive call.

Tests used:
Experiment in all cases: log2 fold change, soluble protein after heating vs DMSO (PISA); higher = thermal stabilisation; K562 cells, 10 uM, 30 min; active = over 0.2 and 3.5 SD of the protein, either way, in both replicates (recomputed)
bafetinib = compound: Cc1ccc(NC(=O)c2ccc(CN3CC[C@H](N(C)C)C3)c(C(F)(F)F)c2)cc1Nc1nccc(-c2cncnc2)n1 [bafetinib]
Summary of the method: (§1)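 K562 cells at 2×10^6 cells/mL were treated with 10 μM compound for 30 min. Aliquots were heated for 3 min across 48°C-58°C, pooled, and extracted in PBS with 0.5% NP-40 at 4°C; soluble protein was the supernatant after 21,000xg for 90 min. Soluble protein was quantified by TMTpro 16plex LC-MS/MS with channel sums equalised, and reported as log2 fold change in thermal stability against DMSO controls, with values from duplicates.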

[1] = compound: Cc1cccc(CC(=O)N2CCc3c2ccc(-c2cn(C)c4ncnc(N)c24)c3F)n1
Summary of the method: as §1

nilotinib = compound: Cc1cn(-c2cc(NC(=O)c3ccc(C)c(Nc4nccc(-c5cccnc5)n4)c3)cc(C(F)(F)F)c2)cn1 [nilotinib]
Summary of the method: as §1

[2] = compound: Cc1nc(Nc2n[nH]c3c2CN(C(=O)N[C@H](CN(C)C)c2ccccc2)C3(C)C)c2sccc2n1
Summary of the method: as §1

dasatinib = compound: Cc1nc(Nc2ncc(C(=O)Nc3c(C)cccc3Cl)s2)cc(N2CCN(CCO)CC2)n1 [dasatinib]
Summary of the method: as §1

[3] = compound: Cc1ncc(-c2ccnc(Nc3ccc(S(C)(=O)=O)cc3)n2)n1C(C)C
Summary of the method: as §1

[4] = compound: Cn1cc(-c2ccc3c(c2)CCN3C(=O)Cc2cccc(C(F)(F)F)c2)c2c(N)ncnc21
Summary of the method: as §1

[5] = compound: Cn1cc(-c2ccc3nnc(C(F)(F)c4ccc5ncccc5c4)n3n2)cn1
Summary of the method: as §1

tipifarnib = compound: Cn1cncc1[C@@](N)(c1ccc(Cl)cc1)c1ccc2c(c1)c(-c1cccc(Cl)c1)cc(=O)n2C [tipifarnib]
Summary of the method: as §1

mubritinib = compound: FC(F)(F)c1ccc(/C=C/c2nc(COc3ccc(CCCCn4ccnn4)cc3)co2)cc1 [mubritinib]
Summary of the method: as §1

[6] = compound: NC(=O)Nc1cc(-c2cccc(F)c2)sc1C(=O)N[C@H]1CCCNC1
Summary of the method: as §1

[7] = compound: NC(=O)c1cnc(N[C@@H]2CCCC[C@@H]2N)nc1Nc1cccc(-n2nccn2)c1
Summary of the method: as §1

[8] = compound: NC1(c2ccc(-c3nc4ccn5c(=O)[nH]nc5c4cc3-c3ccccc3)cc2)CCC1
Summary of the method: as §1

[9] = compound: NCC(=O)Nc1ccc(-n2nc(C(F)(F)F)cc2-c2ccc3c(ccc4ccccc43)c2)cc1
Summary of the method: as §1

entinostat = compound: Nc1ccccc1NC(=O)c1ccc(CNC(=O)OCc2cccnc2)cc1 [entinostat]
Summary of the method: as §1

vorinostat = compound: O=C(CCCCCCC(=O)Nc1ccccc1)NO [vorinostat]
Summary of the method: as §1

citarinostat = compound: O=C(CCCCCCNC(=O)c1cnc(N(c2ccccc2)c2ccccc2Cl)nc1)NO [citarinostat]
Summary of the method: as §1

silmitasertib = compound: O=C(O)c1ccc2c(c1)nc(Nc1cccc(Cl)c1)c1ccncc12 [silmitasertib]
Summary of the method: as §1

[10] = compound: O=C1NC(=O)C(c2cnc3ccccn23)=C1c1cn2c3c(cc(F)cc13)CN(C(=O)N1CCCCC1)CC2
Summary of the method: as §1

[11] = compound: c1cc(OCCN2CCCCC2)cc(-c2n[nH]c3ccc(-c4nnc[nH]4)cc23)c1
Summary of the method: as §1

SMAP (UniProt O00193)
UniProt O00193, sequence (O00193 whole entry, looked up): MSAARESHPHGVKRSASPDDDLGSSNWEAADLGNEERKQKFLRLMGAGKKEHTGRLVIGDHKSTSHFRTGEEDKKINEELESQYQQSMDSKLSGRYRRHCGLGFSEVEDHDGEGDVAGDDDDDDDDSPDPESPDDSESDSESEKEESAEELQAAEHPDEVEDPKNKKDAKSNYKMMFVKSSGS
log2 fold change (bafetinib): 0.043
log2 fold change [1]: -0.022
log2 fold change (nilotinib): -0.004
log2 fold change [2]: 0.006
log2 fold change (dasatinib): 0.033
log2 fold change [3]: -0.011
log2 fold change [4]: 0.005
log2 fold change [5]: -0.027
log2 fold change (tipifarnib): -0.042
log2 fold change (mubritinib): 0.038
log2 fold change [6]: 0.007
log2 fold change [7]: -0.021
log2 fold change [8]: 0.12
log2 fold change [9]: 0.013
log2 fold change (entinostat): 0.016
log2 fold change (vorinostat): -0.047
log2 fold change (citarinostat): -0.029
log2 fold change (silmitasertib): -0.033
log2 fold change [10]: 0.006
log2 fold change [11]: 0.02

TGFBI (UniProt Q15582)
UniProt Q15582, sequence (Q15582 whole entry, looked up): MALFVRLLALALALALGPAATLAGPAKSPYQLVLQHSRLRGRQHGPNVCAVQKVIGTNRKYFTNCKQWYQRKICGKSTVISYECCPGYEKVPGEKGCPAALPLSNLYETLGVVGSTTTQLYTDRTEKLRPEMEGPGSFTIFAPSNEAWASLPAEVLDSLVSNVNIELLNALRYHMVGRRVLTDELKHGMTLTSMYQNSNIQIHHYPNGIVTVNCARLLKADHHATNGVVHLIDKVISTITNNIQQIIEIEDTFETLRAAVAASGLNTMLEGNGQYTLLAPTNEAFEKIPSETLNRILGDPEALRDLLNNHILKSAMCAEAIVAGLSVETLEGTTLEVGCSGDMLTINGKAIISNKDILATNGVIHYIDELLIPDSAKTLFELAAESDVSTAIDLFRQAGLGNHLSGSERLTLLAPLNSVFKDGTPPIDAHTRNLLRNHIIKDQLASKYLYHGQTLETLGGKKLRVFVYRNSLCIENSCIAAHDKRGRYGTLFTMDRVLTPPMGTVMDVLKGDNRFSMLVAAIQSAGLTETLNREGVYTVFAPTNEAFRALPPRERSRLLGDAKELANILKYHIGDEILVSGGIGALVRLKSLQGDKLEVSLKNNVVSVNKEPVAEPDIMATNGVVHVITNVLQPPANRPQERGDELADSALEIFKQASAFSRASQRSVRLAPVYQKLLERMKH
log2 fold change (bafetinib): -0.241
log2 fold change [1]: 0.148
log2 fold change (nilotinib): -0.099
log2 fold change [2]: 0.054
log2 fold change (dasatinib): -0.04
log2 fold change [3]: 0.167
log2 fold change [4]: 0.197
log2 fold change [5]: 0.098
log2 fold change (tipifarnib): -0.063
log2 fold change (mubritinib): -0.02
log2 fold change [6]: -0.037
log2 fold change [7]: -0.136
log2 fold change [8]: -0.116
log2 fold change [9]: -0.116
log2 fold change (entinostat): 0.056
log2 fold change (vorinostat): 0.309
log2 fold change (citarinostat): -0.056
log2 fold change (silmitasertib): 0.114
log2 fold change [10]: -0.01
log2 fold change [11]: 0.202

TIMM44 (UniProt O43615)
UniProt O43615, sequence (O43615 whole entry, looked up): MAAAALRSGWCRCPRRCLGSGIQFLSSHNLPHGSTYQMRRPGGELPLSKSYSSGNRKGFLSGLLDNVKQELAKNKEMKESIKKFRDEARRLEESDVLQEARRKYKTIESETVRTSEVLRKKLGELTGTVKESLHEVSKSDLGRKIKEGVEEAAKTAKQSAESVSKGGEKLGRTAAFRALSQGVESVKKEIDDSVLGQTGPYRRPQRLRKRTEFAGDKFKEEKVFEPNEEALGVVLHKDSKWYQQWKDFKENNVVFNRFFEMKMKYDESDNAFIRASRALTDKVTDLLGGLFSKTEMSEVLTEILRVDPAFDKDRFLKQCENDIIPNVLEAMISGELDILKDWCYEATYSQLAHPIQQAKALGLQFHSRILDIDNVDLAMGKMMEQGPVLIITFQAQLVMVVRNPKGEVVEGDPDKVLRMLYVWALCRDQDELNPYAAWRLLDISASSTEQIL
log2 fold change (bafetinib): -0.355 (active)
log2 fold change [1]: 0.045
log2 fold change (nilotinib): -0.062
log2 fold change [2]: -0.066
log2 fold change (dasatinib): -0.192
log2 fold change [3]: 0.006
log2 fold change [4]: 0.026
log2 fold change [5]: -0.002
log2 fold change (tipifarnib): -0.054
log2 fold change (mubritinib): 0.001
log2 fold change [6]: -0.085
log2 fold change [7]: -0.141
log2 fold change [8]: -0.372 (active)
log2 fold change [9]: -0.023
log2 fold change (entinostat): 0.084
log2 fold change (vorinostat): 0.04
log2 fold change (citarinostat): 0.066
log2 fold change (silmitasertib): -0.041
log2 fold change [10]: -0.027
log2 fold change [11]: -0.048

TIPRL (UniProt O75663)
UniProt O75663, sequence (O75663 whole entry, looked up): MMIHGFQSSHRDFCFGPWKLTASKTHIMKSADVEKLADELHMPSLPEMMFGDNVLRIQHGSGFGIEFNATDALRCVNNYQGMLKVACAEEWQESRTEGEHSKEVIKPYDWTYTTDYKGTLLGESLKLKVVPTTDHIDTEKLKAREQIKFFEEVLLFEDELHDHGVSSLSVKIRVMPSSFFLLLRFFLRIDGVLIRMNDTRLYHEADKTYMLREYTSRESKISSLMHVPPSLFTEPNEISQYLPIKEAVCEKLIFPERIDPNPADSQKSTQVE
log2 fold change (bafetinib): -0.052
log2 fold change [1]: 0.066
log2 fold change (nilotinib): -0.022
log2 fold change [2]: -0.025
log2 fold change (dasatinib): -0.103
log2 fold change [3]: -0.035
log2 fold change [4]: 0.032
log2 fold change [5]: 0.048
log2 fold change (tipifarnib): -0.16
log2 fold change (mubritinib): 0.098
log2 fold change [6]: -0.057
log2 fold change [7]: -0.114
log2 fold change [8]: -0.209 (active)
log2 fold change [9]: -0.068
log2 fold change (entinostat): 0.033
log2 fold change (vorinostat): 0.095
log2 fold change (citarinostat): 0.069
log2 fold change (silmitasertib): -0.032
log2 fold change [10]: -0.06
log2 fold change [11]: -0.012

STIM1 (UniProt Q13586)
UniProt Q13586, sequence (Q13586 whole entry, looked up): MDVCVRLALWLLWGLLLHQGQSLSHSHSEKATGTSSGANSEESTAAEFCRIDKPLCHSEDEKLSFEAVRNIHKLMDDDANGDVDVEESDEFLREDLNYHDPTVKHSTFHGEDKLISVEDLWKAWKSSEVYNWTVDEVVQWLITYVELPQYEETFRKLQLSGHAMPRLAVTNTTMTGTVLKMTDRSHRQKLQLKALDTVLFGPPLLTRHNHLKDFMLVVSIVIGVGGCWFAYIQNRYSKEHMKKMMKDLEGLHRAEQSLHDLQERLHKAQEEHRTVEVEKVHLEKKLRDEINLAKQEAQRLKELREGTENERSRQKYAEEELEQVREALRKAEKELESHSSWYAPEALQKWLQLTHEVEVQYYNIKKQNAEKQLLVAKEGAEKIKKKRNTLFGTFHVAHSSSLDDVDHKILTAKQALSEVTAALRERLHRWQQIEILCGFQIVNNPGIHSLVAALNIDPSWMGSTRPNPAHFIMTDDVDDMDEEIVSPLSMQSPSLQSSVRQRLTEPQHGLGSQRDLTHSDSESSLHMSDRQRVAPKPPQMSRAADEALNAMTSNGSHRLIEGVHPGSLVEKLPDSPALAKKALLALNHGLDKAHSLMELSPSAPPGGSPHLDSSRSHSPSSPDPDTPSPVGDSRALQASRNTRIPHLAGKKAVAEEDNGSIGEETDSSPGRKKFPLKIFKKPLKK
log2 fold change (bafetinib): -0.143
log2 fold change [1]: 0
log2 fold change (nilotinib): 0.002
log2 fold change [2]: -0.01
log2 fold change (dasatinib): -0.006
log2 fold change [3]: -0.025
log2 fold change [4]: 0.028
log2 fold change [5]: 0.01
log2 fold change (tipifarnib): 0.012
log2 fold change (mubritinib): 0.016
log2 fold change [6]: -0.032
log2 fold change [7]: -0.074
log2 fold change [8]: -0.075
log2 fold change [9]: -0.117
log2 fold change (entinostat): 0.011
log2 fold change (vorinostat): 0.022
log2 fold change (citarinostat): -0.013
log2 fold change (silmitasertib): 0.007
log2 fold change [10]: -0.054
log2 fold change [11]: -0.04

TMBIM1 (UniProt Q969X1)
UniProt Q969X1, sequence (Q969X1 whole entry, looked up): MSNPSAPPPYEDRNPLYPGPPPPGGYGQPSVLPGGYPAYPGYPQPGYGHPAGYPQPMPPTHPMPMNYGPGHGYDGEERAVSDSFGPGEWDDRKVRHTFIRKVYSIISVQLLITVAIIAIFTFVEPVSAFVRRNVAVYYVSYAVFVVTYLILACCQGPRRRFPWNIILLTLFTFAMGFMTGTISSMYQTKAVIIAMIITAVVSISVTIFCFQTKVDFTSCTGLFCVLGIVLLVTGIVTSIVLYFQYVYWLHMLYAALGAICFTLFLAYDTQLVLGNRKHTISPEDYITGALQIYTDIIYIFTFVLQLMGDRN
log2 fold change (bafetinib): 0.068
log2 fold change [1]: -0.07
log2 fold change (nilotinib): 0.168
log2 fold change [2]: -0.044
log2 fold change (dasatinib): -0.01
log2 fold change [3]: 0.149
log2 fold change [4]: -0.06
log2 fold change [5]: -0.105
log2 fold change (tipifarnib): -0.318
log2 fold change (mubritinib): 0.025
log2 fold change [6]: 0.079
log2 fold change [7]: -0.229
log2 fold change [8]: -0.008
log2 fold change [9]: -0.259
log2 fold change (entinostat): 0.062
log2 fold change (vorinostat): -0.034
log2 fold change (citarinostat): -0.208
log2 fold change (silmitasertib): 0.067
log2 fold change [10]: -0.149
log2 fold change [11]: 0.021

SORT1 (UniProt Q99523)
UniProt Q99523, sequence (Q99523 whole entry, looked up): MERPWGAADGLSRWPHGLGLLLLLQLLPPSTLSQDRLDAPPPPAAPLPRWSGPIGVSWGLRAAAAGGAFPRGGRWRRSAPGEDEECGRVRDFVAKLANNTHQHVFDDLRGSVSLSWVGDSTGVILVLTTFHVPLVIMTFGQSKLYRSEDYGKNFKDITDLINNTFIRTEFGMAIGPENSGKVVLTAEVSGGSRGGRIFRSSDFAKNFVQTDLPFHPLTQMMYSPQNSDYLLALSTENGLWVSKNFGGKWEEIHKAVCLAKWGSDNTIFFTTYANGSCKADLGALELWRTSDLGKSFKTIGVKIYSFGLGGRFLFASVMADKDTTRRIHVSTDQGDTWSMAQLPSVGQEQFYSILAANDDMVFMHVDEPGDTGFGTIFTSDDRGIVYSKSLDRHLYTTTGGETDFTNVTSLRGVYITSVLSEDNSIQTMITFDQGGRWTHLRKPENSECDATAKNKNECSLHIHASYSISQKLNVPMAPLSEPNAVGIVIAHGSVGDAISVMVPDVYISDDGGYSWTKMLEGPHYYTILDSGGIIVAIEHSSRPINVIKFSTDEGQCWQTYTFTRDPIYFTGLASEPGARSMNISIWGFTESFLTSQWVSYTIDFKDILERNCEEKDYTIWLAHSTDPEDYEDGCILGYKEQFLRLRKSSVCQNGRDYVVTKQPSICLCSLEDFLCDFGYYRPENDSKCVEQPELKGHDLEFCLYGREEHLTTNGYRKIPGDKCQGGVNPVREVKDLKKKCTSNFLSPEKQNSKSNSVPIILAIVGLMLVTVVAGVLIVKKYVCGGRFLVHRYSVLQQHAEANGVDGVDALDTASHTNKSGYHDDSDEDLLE
log2 fold change (bafetinib): -0.494 (active)
log2 fold change [1]: -0.011
log2 fold change (nilotinib): 0.041
log2 fold change [2]: -0.023
log2 fold change (dasatinib): 0.02
log2 fold change [3]: -0.122
log2 fold change [4]: 0.018
log2 fold change [5]: -0.026
log2 fold change (tipifarnib): 0.076
log2 fold change (mubritinib): 0.045
log2 fold change [6]: -0.005
log2 fold change [7]: -0.032
log2 fold change [8]: -0.687 (active)
log2 fold change [9]: 0.038
log2 fold change (entinostat): -0.017
log2 fold change (vorinostat): -0.002
log2 fold change (citarinostat): 0.073
log2 fold change (silmitasertib): 0.006
log2 fold change [10]: 0.004
log2 fold change [11]: -0.139

TBK1 (UniProt Q9UHD2)
UniProt Q9UHD2, sequence (Q9UHD2 whole entry, looked up): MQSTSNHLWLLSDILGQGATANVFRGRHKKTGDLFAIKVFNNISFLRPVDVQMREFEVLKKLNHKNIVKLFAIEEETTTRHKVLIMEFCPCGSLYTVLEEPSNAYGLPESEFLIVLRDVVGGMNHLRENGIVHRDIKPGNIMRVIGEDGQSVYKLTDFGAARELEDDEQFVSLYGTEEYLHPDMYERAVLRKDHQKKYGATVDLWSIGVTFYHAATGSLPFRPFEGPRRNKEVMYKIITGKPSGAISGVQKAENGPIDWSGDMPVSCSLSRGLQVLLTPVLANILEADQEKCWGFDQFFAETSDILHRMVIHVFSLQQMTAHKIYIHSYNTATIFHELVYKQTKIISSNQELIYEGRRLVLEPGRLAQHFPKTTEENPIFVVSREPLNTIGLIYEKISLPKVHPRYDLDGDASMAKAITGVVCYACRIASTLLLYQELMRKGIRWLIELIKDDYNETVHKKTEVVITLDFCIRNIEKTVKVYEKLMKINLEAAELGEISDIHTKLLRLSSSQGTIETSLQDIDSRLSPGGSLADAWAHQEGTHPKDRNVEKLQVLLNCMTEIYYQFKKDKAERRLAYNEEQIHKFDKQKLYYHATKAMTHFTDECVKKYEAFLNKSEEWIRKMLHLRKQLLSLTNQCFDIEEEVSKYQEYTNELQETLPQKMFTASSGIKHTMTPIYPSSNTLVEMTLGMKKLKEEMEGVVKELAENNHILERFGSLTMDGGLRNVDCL
log2 fold change (bafetinib): -0.035
log2 fold change [1]: -0.024
log2 fold change (nilotinib): -0.114
log2 fold change [2]: 0.911 (active)
log2 fold change (dasatinib): -0.096
log2 fold change [3]: 0.012
log2 fold change [4]: 0.055
log2 fold change [5]: -0.002
log2 fold change (tipifarnib): -0.103
log2 fold change (mubritinib): -0.038
log2 fold change [6]: 0.196
log2 fold change [7]: 0
log2 fold change [8]: -0.086
log2 fold change [9]: -0.118
log2 fold change (entinostat): 0.055
log2 fold change (vorinostat): -0.025
log2 fold change (citarinostat): 0.064
log2 fold change (silmitasertib): 0.057
log2 fold change [10]: -0.014
log2 fold change [11]: -0.029
